Experimental data published in the supplement of paper PMC3334620.
In all, about 33,000 sequences were measured (“E-score (-0.5 to 0.5)”: median about -0.053, highest 2% from about 0.37 on). This is one part of a sample in which the highest values are shown more often than they occur.

Each sequence was assayed against Hap1 (UniProt P0CE41) (assay: PBM E-score (8-mer binding enrichment) (E-score (-0.5 to 0.5)); higher = stronger / more preferred TF binding). Details: protein concentration: 200 nM; construct: GST-DNA-binding domain.
How it was run: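 E-scores (a modified Wilcoxon-Mann-Whitney statistic) were assigned by the Universal PBM Analysis Suite to every ungapped eight-base word pooled with its reverse complement. The input came from universal all-10-mer Agilent arrays made double-stranded by primer extension and probed with GST-tagged yeast transcription factors at about 100-200 nM. Fluorescent anti-GST detected bound protein, and masliner normalised the scans.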

UniProt P0CE41, sequence (P0CE41 whole entry, the tested form may be a part): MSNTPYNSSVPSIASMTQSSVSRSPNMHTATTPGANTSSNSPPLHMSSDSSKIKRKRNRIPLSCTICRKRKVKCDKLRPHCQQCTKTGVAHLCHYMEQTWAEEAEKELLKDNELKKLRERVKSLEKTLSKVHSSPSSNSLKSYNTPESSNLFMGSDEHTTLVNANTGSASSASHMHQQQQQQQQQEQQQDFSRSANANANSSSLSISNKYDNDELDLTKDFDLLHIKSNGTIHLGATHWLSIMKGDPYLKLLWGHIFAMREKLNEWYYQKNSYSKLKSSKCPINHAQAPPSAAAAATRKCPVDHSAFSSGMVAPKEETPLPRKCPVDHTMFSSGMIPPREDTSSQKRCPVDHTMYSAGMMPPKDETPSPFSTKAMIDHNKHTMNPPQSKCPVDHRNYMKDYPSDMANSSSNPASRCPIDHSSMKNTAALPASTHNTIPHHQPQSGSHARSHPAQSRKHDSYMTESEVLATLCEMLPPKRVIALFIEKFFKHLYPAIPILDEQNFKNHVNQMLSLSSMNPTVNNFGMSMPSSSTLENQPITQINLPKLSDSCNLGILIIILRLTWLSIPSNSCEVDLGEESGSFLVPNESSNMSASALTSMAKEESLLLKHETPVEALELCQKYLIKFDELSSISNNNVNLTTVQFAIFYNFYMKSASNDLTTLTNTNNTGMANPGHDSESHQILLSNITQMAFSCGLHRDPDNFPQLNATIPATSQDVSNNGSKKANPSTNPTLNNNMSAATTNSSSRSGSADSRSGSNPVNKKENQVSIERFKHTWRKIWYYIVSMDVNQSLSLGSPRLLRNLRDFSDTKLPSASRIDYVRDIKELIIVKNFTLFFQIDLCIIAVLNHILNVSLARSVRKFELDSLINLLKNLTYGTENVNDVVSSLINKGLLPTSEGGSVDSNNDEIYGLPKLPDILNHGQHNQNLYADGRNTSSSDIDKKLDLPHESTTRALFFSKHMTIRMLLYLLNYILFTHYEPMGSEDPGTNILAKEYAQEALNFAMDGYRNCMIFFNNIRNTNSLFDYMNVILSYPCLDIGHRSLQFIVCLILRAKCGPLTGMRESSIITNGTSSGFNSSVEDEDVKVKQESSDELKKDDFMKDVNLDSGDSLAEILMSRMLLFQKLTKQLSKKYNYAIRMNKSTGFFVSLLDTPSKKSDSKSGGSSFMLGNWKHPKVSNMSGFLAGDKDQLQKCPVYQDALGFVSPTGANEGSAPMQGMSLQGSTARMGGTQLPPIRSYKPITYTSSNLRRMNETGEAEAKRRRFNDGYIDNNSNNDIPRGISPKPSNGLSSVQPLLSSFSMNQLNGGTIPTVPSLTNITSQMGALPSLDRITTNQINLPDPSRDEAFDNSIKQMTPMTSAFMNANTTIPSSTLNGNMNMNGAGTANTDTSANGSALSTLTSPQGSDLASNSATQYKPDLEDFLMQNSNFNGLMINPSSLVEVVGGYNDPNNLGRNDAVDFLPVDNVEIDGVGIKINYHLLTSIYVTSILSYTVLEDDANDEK

| Sequence | PBM E-score |
| --- | --- |
| AATATCGG | 0.443 |
| TCGGACCA | 0.381 |
| AACTCCCT | -0.0179 |
| GCCGGTAA | 0.422 |
| GCCGGTGA | 0.274 |
| CCGGACGG | 0.444 |
| CCGGACGA | 0.431 |
| TCGGCCAA | 0.256 |
| GTGAGCAC | -0.232 |
| CTGGTGAC | -0.288 |
| AATCCGTC | 0.232 |
| CCTCTTCC | -0.0207 |
| CCGCCGGC | 0.373 |
| AGCGATAA | 0.284 |
| GTACGGAC | 0.26 |
| CGCGGGCA | 0.256 |
| GGGTTATA | 0.0789 |
| AGTTCCGC | 0.278 |
| GAATGCAC | -0.00315 |
| CGAGATGC | -0.0846 |
| TACCGAAA | 0.188 |
| TCGTACCA | -0.114 |
| TCGACCGA | 0.393 |
| GGCAAATA | 0.2 |

| Sequence | PBM E-score |
| --- | --- |
| AGACAAAC | -0.0936 |
| ACGGCCGA | 0.419 |
| ATAACCGC | 0.157 |
| GTTTCCGA | 0.379 |
| CCGAAATC | 0.401 |
| CCGGAGTC | 0.356 |
| ATTCAAAG | -0.213 |
| CCGGACCA | 0.372 |
| GTCCGACA | 0.38 |
| AGTCCGGA | 0.452 |
| AGGACTTA | 0.18 |
| CGGCCTGA | 0.183 |
| GAACCGGA | 0.382 |
| ACCCAACG | -0.0503 |
| CCTAAAAA | 0.00566 |
| ATCCGACG | 0.333 |
| CCGATTCG | 0.347 |
| AAAATTAT | 0.122 |
| ACCCGGTC | 0.222 |
| CATATGGG | 0.0423 |
| CGGAGCGA | 0.331 |
| ATATCGGC | 0.455 |
| AATCGGCA | 0.224 |
| AGTGAGTC | -0.18 |

| Sequence | PBM E-score |
| --- | --- |
| CCTTGAGA | -0.0628 |
| CCCCCCCC | -0.27 |
| ACTCATCG | -0.0326 |
| CCTTAGGC | -0.184 |
| AAAGCCGG | 0.439 |
| GAAACGGA | 0.277 |
| CCCGCAAC | 0.277 |
| CACCGGTG | 0.24 |
| AGTTTCCG | 0.39 |
| CAGGTATC | 0.0262 |
| GGTTCGGA | 0.373 |
| ACGATATA | -0.0495 |
| ATGTCCTG | 0.00518 |
| CTCCCCGC | 0.204 |
| AGCTCCGC | 0.306 |
| ACTCGGCC | 0.361 |
| GCCGATAA | 0.449 |
| AGGTTGGC | 0.00268 |
| ATTGGTGA | -0.281 |
| CCATTCAA | -0.16 |
| CGACCGAC | 0.301 |
| CCGGAAAA | 0.432 |
| ACAATAGG | -0.0571 |
| CTGGTAGA | -0.2 |

| Sequence | PBM E-score |
| --- | --- |
| TCCGGTAA | 0.442 |
| ACCGGGAA | 0.35 |
| CAGGAGAA | -0.147 |
| AAGTCCAG | -0.056 |
| AGTTTGGA | -0.274 |
| AACTCCAT | 0.139 |
| AGACCGAC | 0.346 |
| GACTCGGA | 0.405 |
| AACCCCCG | 0.262 |
| ATTCCGAC | 0.307 |
| ATATTTCG | 0.235 |
| CGCCGGCA | 0.349 |
| CATTTCCG | 0.352 |
| CTCGGAAC | 0.31 |
| AATCGCCC | 0.0407 |
| AAATCCTG | -0.118 |
| CCTTATCG | 0.241 |
| ATTCGGAA | 0.311 |
| ACCGGCCC | 0.329 |
| CAAGATAA | -0.0149 |
| ATCCGATG | 0.277 |
| CCCGGGGC | 0.33 |
